This assay concerns the target AMP-activated protein kinase, AMPK (Homo sapiens) (UniProt P54646+O43741+P54619+Q9UGJ0+Q9Y478+Q13131+Q9UGI9). Description: AMP-dependent Kinase enzyme assay. An in vitro enzyme assay that detects ADP turnover that is directly proportional to AMPK activity. This uses naive AMPK that is activated during the assay with MK-8722. The format is functional. Also on record: scale not given: direction of the effect not stated beside the values. Particulars: 30 µM.
With `Cc1cnn(CCNCC(=O)N2CCN(c3ccccn3)CC2)c1`, the Percent Effect was -14.7%.
`COc1ccc(Cl)cc1C(=O)N1C[C@H](C(C)C)[C@@H](N)C1`: the Percent Effect stood at 6.24%.
The same measure for `Cc1ccc(CNS(=O)(=O)CCCC#N)cc1F`: 7.39%.
The value for `CCn1cnnc1CCNS(=O)(=O)N1CCCC1c1ccco1` (stereo unspecified) was -10.7%; that for `CC(NC(=O)N1CCC1)c1ccc(S(N)(=O)=O)cc1` (stereo unspecified) was 7.72%; that for `Cc1csc(N2CCC(CCN3CCCC3=O)CC2)n1` was -12.1%.
The same measure for `CC1(C(N)=O)CN(S(=O)(=O)c2cccc(F)c2)CCO1` (stereo unspecified): 3.77%; for `CC(C)(C)c1ccc(C(=O)C2CCCN(C(=O)CNS(C)(=O)=O)C2)cc1` (stereo unspecified): 0.896%.
In the case of `Cc1cccc(C(C(=O)NC(C)(C)CN2CCCC2)N(C)C)c1` (stereo unspecified), the Percent Effect was -15.9%.
The value for `C/C(Cl)=C/CNC(=O)[C@H]1CC[C@]2(CC1)CN(C)C(=O)c1ccccc1O2` was 7.27%; that for `O=C(C1CC1)N1CCCCCC1C1CCN(c2ncccn2)CC1` (stereo unspecified) was -6.9%; that for `COc1ccc(CN2C[C@@H]3CC[C@H](C2)N(S(=O)(=O)C2CC2)C3)cc1` was 10.7%.
The same measure for `Oc1cc(C2CCCN(Cc3cccs3)C2)nc(-c2ccccn2)n1` (stereo unspecified): 16.9%.
The same measure for `CCn1nc(C)c(C(=O)N2C[C@@H](CN(C)CCOC)[C@@H](CO)C2)c1C`: -7.64%.
For `CSCCC(=O)N1CCN(CC(C)O)CC1` (stereo unspecified), the Percent Effect is -1.95%.
In the case of `CCC(C)NC(=O)Nc1cccc(OCCCC#N)c1` (stereo unspecified), the Percent Effect is -4.6%.
The same measure for `CS(=O)(=O)c1ccc(NC(=O)NCCC2=CCCCC2)cc1`: -2.69%; for `CC(C)C[C@@H](N)C(=O)N(C)Cc1csc(C(C)C)n1`: -10.4%.
In the case of `CCc1cnc(N)nc1NCCC(=O)NC1CCCCC1`, the Percent Effect is -4.74%.
The value for `COCCN(C)Cc1cc(Cl)ccc1OCC(O)CN1CCCCCC1` (stereo unspecified) was -8.12%; that for `O=C(Nc1ccc2c(c1)C(=O)NC2=O)c1ccc(Cl)s1` was -3.34%.

The record behind these values is ChEMBL document CHEMBL3988442, “University of Dundee, Small-Polar-MMV Screening Library” (2021).
